We go through eight compounds from PubChem BioAssay (Tox21).

Results filed as inconclusive are left out. Calls of active or inactive are those of the source. Unless noted, the call rests on the fitted dose curve; in most records, active means well fitted curve in the direction sought with a large enough effect in the repeat runs; inconclusive means weak or mixed curves; inactive means no such curve, though single readings can be large; an effect the other way counts as inactive or inconclusive.

Experiment [1] can be described thus: qHTS assay to identify small molecule antagonists of the estrogen receptor alpha (ER-alpha) signaling pathway using the BG1 cell line in the presence of 0.1 nM 17-beta-estradiol - cell viability counter screen (AID 1259241). Further: nearly all actives have a fitted effect of over 40% in size. Further: potency means the concentration at half of the fitted maximal effect. The gist of the method:
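Estradiol-stimulated (0.1 nM) VM7Luc4E2 cells exposed to compounds 22 hr; viability measured by fluorescence of cleaved CellTiter-Fluor substrate after 30 min.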
On the technique in general: In qHTS, concentration-response curves come from the screen itself.

Experiment [2] is described as follows: qHTS assay to identify small molecule antagonists of the androgen receptor (AR) signaling pathway using the MDA cell line in the presence of 0.5 nM R1881 - cell viability counter screen (AID 1259242). Further: nearly all actives have a fitted effect of over 45% in size. Further: potency means the concentration at half of the fitted maximal effect. In outline:
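qHTS format. MDA-kb2 (MMTV-luc, AR/GR responsive) + cpd + 0.5 nM R1881 final, 16 hr 37C/0% CO2 → CellTiter-Fluor 30 min → fluorescence intensity.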

Experiment [3] is described as follows: qHTS assay to identify small molecule HDAC inhibitors (AID 1259364).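 Further: wild-type HCT-116 cells with endogenous class I/II HDAC activity; top concentration of the series differs between compounds; nearly all actives have a fitted effect of over 45% in size.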 In outline:
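Quantitative high-throughput format: overnight-seeded HCT-116 cells got compounds for 2 hr at 37C; HDAC-Glo I/II reagent added, 30 min RT, luminescence measured.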

Experiment [4] in a line: qHTS assay to identify small molecule HDAC inhibitors - cell viability counter screen (AID 1259365). Further: series mostly up to about 92 µM; nearly all actives have a fitted effect of over 50% in size. The gist of the method: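 After overnight seeding at 1,500 cells per well, wild-type HCT-116 cultures took up compounds in DMSO for 2hr at 37 C. Viable cell content came from luminescence with CellTiter-Glo.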
Experiment [5] is described as follows: qHTS assay to identify small molecule agonists of the sonic hedgehog signaling (Shh) pathway - cell viability counter screen (AID 1259366). Further: nearly all actives have a fitted effect of over 50% in size. Further: potency means the concentration at half of the fitted maximal effect. The gist of the method:
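Same-well cytotoxicity read. Gli1-Luc reporter 3T3 cells; compounds 24hr, 37C/5% CO2; CellTiter-Fluor fluorescence.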

Experiment [6] can be described thus: qHTS assay to identify small molecule antagonists of the sonic hedgehog signaling (Shh) pathway - cell viability counter screen (AID 1259367). Further: nearly all actives have a fitted effect of over 55% in size. Further: potency means the concentration at half of the fitted maximal effect. The gist of the method: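 Conditioned medium drove Shh signaling in 3T3 Gli1-Luc cells exposed to compounds at 37C and 5% CO2. Viability was determined from CellTiter-Fluor fluorescence, with reagent incubated 1 hr after 23 hr of treatment.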

A short description of experiment [7]: qHTS assay to identify small molecule agonists of the sonic hedgehog signaling (Shh) pathway (AID 1259368; calls by dose curve;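 further: NIH/3T3-derived 3T3Gli1-Luc cells carrying a stable Gli1-driven firefly luciferase reporter; series mostly up to about 92 µM; nearly all actives have a fitted effect of over 15% in size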). In outline:
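Quantitative high-throughput format using a Gli1-driven firefly luciferase reporter line derived from NIH/3T3 cells. After a 24 hr compound treatment at 37 C and 5% CO2, luminescence reported Gli1 response element activity.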

Experiment [8] can be described thus: qHTS assay to identify small molecule antagonists of the sonic hedgehog signaling (Shh) pathway (AID 1259369; calls by dose curve; further: nearly all actives have a fitted effect of over 45% in size; further: potency means the concentration at half of the fitted maximal effect). In outline:
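Stable Gli1-Luc reporter NIH/3T3 clone; quantitative HTS in stimulated mode with conditioned medium. Luminescence measured after 24hr compound treatment at 37 C.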

A short description of experiment [9]: qHTS assay to identify small molecule agonists of the androgen receptor (AR) signaling pathway in the presence of an antagonist - cell viability counter screen (AID 1259379). Further: nearly all actives have a fitted effect of over 25% in size. Further: potency means the concentration at half of the fitted maximal effect. In outline: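 Nilutamide-containing (3.0uM final) MDA-kb2 cultures, 3,000 cells/well, were treated with compounds across 15 concentrations. After 16 hr at 37C with no CO2, cell viability was determined by CellTiter-Fluor fluorescence in the luciferase assay wells.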

Experiment [10] can be described thus: qHTS assay to identify small molecule agonists of the estrogen receptor beta (ER-beta) signaling pathway - cell viability counter screen (AID 1259380). Further: nearly all actives have a fitted effect of over 30% in size. Further: potency means the concentration at half of the fitted maximal effect. The gist of the method: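 Steps: plate ER-beta-UAS-bla HEK293T cells, rest 6 hr; add compounds in DMSO; incubate 16 hr at 37C, 5% CO2; add FRET substrate 2 hr; add CellTiter-Glo, wait 30 min at room temperature; read luminescence.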

Experiment [11] addresses Estrogen receptor (Homo sapiens) (UniProt P03372). Kind of experiment: qHTS assay to identify small molecule agonists of the estrogen receptor alpha (ER-alpha) signaling pathway in the presence of an antagonist (AID 1259383; calls by dose curve; further: top concentration of the series differs between compounds; nearly all actives have a fitted effect of over 15% in size). The gist of the method: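 Readout was ERE-driven luciferase luminescence in VM7Luc4E2 cells, which express full-length ER-alpha endogenously. Compounds were tested at 15 concentrations for 22hr alongside 10.0nM ICI-182,780 (final concentration).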

Experiment [12] in a line: qHTS assay to identify small molecule agonists or antagonists of the thyroid stimulating hormone receptor (TSHR) signaling pathway - wild type cell line counter screen (AID 1259384; calls by dose curve). In outline:
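Wild-type HEK293 cells were plated 18 h at 37 C/5% CO2, pin-dosed with compound plus Ro20-1724 medium, held 30 min at room temperature, then given cAMP-d2 and anti-cAMP-cryptate; fluorescence was read after 1 h. Fifteen concentrations, triplicate.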

Experiment [13] has as its target Estrogen receptor beta (Homo sapiens) (UniProt Q92731). Kind of experiment: qHTS assay to identify small molecule agonists of the estrogen receptor beta (ER-beta) signaling pathway (AID 1259377; active means well fitted activation curve with a large enough effect in the signal ratio in the repeat runs, not every such curve was filed as active; the % refers to the signal ratio). The gist of the method: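 Read-out: beta-lactamase FRET fluorescence. Cell line: ER-beta-UAS-bla HEK293T in 2% charcoal-stripped FBS. Exposure: 16 hr at 37C. Substrate step: 2 h at room temperature.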

The target in experiment [14] is Thyrotropin receptor (Homo sapiens) (UniProt P16473). In words: qHTS assay to identify small molecule antagonists of the thyroid stimulating hormone receptor (TSHR) signaling pathway (AID 1259385; calls by dose curve; further: nearly all actives have a fitted effect of over 20% in size; further: potency means the concentration at half of the fitted maximal effect). The gist of the method: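 TSHR-HEK293 cells were plated and held 18 h at 37C/5% CO2, then given compound plus Ro20-1724 and stimulated with TSH at 1.5 ng/mL final. After 30 min at room temperature, cAMP was detected with cAMP-d2/anti-cAMP-cryptate (1 h) by fluorescence.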
Chain of Thyrotropin receptor (Homo sapiens) (P16473 whole entry, looked up): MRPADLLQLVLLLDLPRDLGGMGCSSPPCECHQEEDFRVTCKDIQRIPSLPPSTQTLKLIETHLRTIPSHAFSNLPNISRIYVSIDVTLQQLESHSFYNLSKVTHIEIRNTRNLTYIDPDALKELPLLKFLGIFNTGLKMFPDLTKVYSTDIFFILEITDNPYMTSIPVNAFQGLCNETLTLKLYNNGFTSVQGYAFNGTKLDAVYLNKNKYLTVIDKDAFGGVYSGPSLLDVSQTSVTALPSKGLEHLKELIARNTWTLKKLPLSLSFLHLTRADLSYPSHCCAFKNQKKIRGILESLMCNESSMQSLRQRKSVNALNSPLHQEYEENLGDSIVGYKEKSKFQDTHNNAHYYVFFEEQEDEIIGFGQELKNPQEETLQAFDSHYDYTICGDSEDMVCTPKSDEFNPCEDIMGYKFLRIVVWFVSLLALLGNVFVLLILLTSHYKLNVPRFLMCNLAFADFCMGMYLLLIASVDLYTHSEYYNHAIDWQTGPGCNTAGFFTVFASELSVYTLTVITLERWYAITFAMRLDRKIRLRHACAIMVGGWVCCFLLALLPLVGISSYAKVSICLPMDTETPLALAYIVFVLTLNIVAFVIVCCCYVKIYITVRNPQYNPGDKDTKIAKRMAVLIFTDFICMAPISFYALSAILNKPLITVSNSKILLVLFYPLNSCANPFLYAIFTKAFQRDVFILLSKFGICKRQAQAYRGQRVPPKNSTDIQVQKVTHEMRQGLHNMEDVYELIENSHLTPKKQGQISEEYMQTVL

Experiment [15] has as its target Estrogen receptor beta (Homo sapiens) (UniProt Q92731). In words: qHTS assay to identify small molecule antagonists of the estrogen receptor beta (ER-beta) signaling pathway (AID 1259378; active means well fitted inhibition curve with a large enough effect in the signal ratio in the repeat runs, not every such curve was filed as active; the % refers to the signal ratio; further: potency means the concentration at half of the fitted maximal effect). In outline: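 ER-beta-UAS-bla HEK293T (GripTite) cells in 2% charcoal-stripped FBS medium were preincubated 6 hr at 37C, dosed with compound, then stimulated with 1 nM E2 (final) for 16 hr; beta-lactamase reporter read by B/G FRET fluorescence after 2 hr substrate loading.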

Experiment [16] is described as follows: qHTS assay to identify small molecule antagonists of the estrogen receptor beta (ER-beta) signaling pathway - cell viability counter screen (AID 1259382). Further: series mostly up to about 92 µM; nearly all actives have a fitted effect of over 55% in size. The gist of the method: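 Viability is scored by CellTiter-Glo luminescence (30 min, room temperature) in ER-beta-UAS-bla HEK293T wells already read for reporter fluorescence. Compound exposure lasts 16 hr at 37C alongside 1nM 17-beta-estradiol in charcoal-stripped serum medium.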

Chain of Estrogen receptor beta (Homo sapiens) (Q92731 whole entry, looked up): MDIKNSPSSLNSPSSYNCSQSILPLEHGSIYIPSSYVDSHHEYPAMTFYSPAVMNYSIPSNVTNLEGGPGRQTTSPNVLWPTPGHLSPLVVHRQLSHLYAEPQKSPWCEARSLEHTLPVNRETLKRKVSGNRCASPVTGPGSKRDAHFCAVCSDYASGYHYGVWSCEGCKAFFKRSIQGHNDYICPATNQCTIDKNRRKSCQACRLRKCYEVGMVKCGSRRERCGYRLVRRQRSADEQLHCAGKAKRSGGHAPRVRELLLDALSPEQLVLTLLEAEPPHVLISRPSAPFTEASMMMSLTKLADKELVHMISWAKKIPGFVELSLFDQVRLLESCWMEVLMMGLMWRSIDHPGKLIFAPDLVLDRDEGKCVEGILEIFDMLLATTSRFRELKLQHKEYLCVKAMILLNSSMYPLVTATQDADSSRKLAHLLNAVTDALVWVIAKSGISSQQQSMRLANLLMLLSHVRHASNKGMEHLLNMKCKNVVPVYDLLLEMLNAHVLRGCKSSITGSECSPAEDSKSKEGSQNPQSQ
Chain of Estrogen receptor (Homo sapiens) (P03372 whole entry, looked up): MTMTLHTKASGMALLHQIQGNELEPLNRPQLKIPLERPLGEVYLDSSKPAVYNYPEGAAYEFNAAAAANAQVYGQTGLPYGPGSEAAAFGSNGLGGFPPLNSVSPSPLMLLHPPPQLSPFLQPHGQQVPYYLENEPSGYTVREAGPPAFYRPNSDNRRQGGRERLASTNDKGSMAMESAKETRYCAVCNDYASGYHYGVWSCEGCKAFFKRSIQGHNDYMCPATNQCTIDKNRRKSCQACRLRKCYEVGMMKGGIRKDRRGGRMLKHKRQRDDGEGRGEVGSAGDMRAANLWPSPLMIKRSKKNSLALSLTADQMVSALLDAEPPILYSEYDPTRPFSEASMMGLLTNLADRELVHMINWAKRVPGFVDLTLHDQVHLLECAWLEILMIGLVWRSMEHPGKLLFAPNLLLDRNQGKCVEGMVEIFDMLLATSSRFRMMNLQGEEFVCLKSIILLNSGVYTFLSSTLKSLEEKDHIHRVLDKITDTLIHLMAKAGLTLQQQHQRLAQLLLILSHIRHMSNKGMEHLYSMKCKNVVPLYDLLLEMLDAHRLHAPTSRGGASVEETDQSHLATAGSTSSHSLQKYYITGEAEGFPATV

In the case of `O=C(Nc1cccc(Cl)c1)OCC#CCCl`, the Potency in [1] is 61.1 µM (active); in [2], 61.1 µM (active); in experiment [5], 27.3 µM (active); in experiment [6], 24.3 µM (active); in experiment [8], 5.45 µM (active); in [9], 54.5 µM (active). Further, the Potency in experiment [10] was 54.5 µM (active). Also, the Potency entry in [3], in [4], in [7] and in experiment [11] was “inactive” throughout. Besides, the compound was called inactive in experiment [12].

On to `CN(C)c1ccc(SC#N)cc1`, for which the Potency entry in experiment [1], in experiment [2], in experiment [3], in experiment [4], in experiment [5] and in [7] was “inactive” throughout. Also, the Potency entry in experiment [13], in experiment [11] and in experiment [14] was “inactive” in each case. For the same compound, the Potency was 48.6 µM (active) in experiment [8] and 54.5 µM (active) in experiment [10]. Moreover, the compound was classed as inactive in [12].

Consider `CCCCN(CCCC)C(=O)N(CCCC)CCCC`, for which the Potency result in experiment [1], in experiment [2], in experiment [3], in experiment [4], in experiment [5] and in experiment [6] was “inactive” in each case. Besides, the Potency entry in experiment [7], in [8], in experiment [13], in [15], in [9] and in [16] was “inactive” each time. In experiment [12], the call was inactive.

As for `Cc1cc(N)c(S(=O)(=O)O)cc1Cl`, the Potency result in experiment [1], in experiment [2], in experiment [3], in experiment [4], in [5] and in experiment [6] was “inactive” throughout. Also, the Potency entry in [7], in [13], in experiment [15], in experiment [9], in experiment [10] and in experiment [16] was “inactive” throughout. In addition, the Potency entry in experiment [14] was “inactive”. In addition, the compound was classed as inactive in experiment [12].

With `COCCCC/C(=N\OCCN)c1ccc(C(F)(F)F)cc1`, the Potency result in experiment [1], in experiment [2], in experiment [3], in experiment [4], in experiment [5] and in experiment [6] was “inactive” throughout. For the same compound, the Potency entry in [7], in experiment [13] and in experiment [11] was “inactive” each time. In addition, the Potency was 29.8 µM (active) in experiment [15], 13.3 µM (active) in experiment [10] and 29.8 µM (active) in experiment [14]. The compound was called inactive in [12].

Consider `C/C=C(\C)C(=O)OCc1ccccc1`, for which the Potency result in experiment [1], in experiment [2], in experiment [3], in [4], in [5] and in experiment [6] was “inactive” in each case. Besides, the Potency entry in experiment [7], in experiment [8], in experiment [13], in [15], in [9] and in experiment [10] was “inactive” in each case. In addition, the Potency entry in experiment [16] and in experiment [14] was “inactive” throughout. Moreover, the outcome in [12] was inactive.

As to `O=C(OCC(COC(=O)c1ccccc1)(COC(=O)c1ccccc1)COC(=O)c1ccccc1)c1ccccc1`, the Potency result in experiment [1], in experiment [2], in experiment [3], in experiment [4], in experiment [5] and in [6] was “inactive” each time. In addition, the Potency result in experiment [7], in experiment [8], in [13], in [9], in experiment [10] and in [16] was “inactive” in each case. For the same compound, in experiment [14], the Potency result was “inactive”. Besides, in experiment [12], the compound was classed as inactive.

On to `COc1cccc(N)c1`, for which the Potency entry in experiment [1], in experiment [2], in experiment [3], in experiment [4], in [5] and in experiment [6] was “inactive” throughout. Further, the Potency result in [7], in experiment [8], in experiment [9], in [16] and in experiment [14] was “inactive” throughout. For the same compound, in experiment [12], the compound was called inactive.
